“And” between values parts separate entries of the source, which are not always exact repeats. Equal values may be shown once. The panel holds about 83,000 compounds, 20% with a hit somewhere; the sample as a whole holds those more often.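 Plates (96-well) were seeded with cells, treated with compound at one concentration, and incubated for 48 hours before percent growth was determined.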 The source made the active and inactive calls. The calls were made as follows: active = growth percent below 10; inactive = the rest.

The experiment concerns HL-60(TB) leukemia. The experiment in a line: NCI-60 one-dose screen, 48 h (100 = growth as untreated, 0 = no growth, -100 = all killed). Conditions: 10 µM unless noted.
As to `CN1C(=O)CNC(=O)[C@H](NC(=O)c2nc3ccccc3cc2O)CSSC[C@H]1C(=O)NCCCc1nc2ccccc2cc1O`, the growth is -44.3% (active).

On to `O=C(NNc1ccccc1)OCc1ccccc1`, for which the growth is 5.98% (active).

Consider `CC1=CC[C@@H]2C(C)(C)C(=O)CC[C@@]2(C)[C@@H]1COc1ccc2ccc(=O)oc2c1`, for which the growth was 85.9% (inactive). As for `N#CCNC(=O)c1ccc(-c2ccnc(Nc3ccc(N4CCOCC4)cc3)n2)cc1`, the growth is -25.3% (active).

For `O=C(O)C1C(c2ccccc2)c2ccccc2C(O)C1CO` (stereo not given), the growth was 102% (inactive). On to `Nc1nc(N)c2nc(CNc3ccc(C(=O)NC(CCC(=O)O)C(=O)O)cc3)cnc2n1` (stereo not given), for which the growth was 35.3% (inactive) and 49.9% (inactive). The result for `CC(=O)N1N=C(c2ccc(C(F)(F)F)cc2)CC1c1ccc2c(c1)OCO2` (stereo not given) reads 95.6% (inactive); that for `Cc1cc(Br)nnc1Br`, 84.3% (inactive). `OCC1CCC(O)C(CO)N1` (stereo not given): the growth is 98.2% (inactive). Consider `O=C(O)CC1Sc2ccccc2NC1=O` (stereo not given), for which the growth was 115% (inactive). As to `CC(=O)Oc1cc(C(=O)O)cc(OC(C)=O)c1OC(C)=O`, the growth was 108% (inactive) and 88.2% (inactive). On to `CCOC(=O)c1ccc2[nH]c(-c3ccccc3)cc(=O)c2c1`, for which the growth was 95.3% (inactive). As for `CCCCCCCCCCCCCCCCC(Br)C(=O)O` (stereo not given), the growth was 111% (inactive). Consider `CN1C=CN(Cc2ccc(-c3ccccn3)nc2)[CH-]1.CN1C=CN(Cc2ccc(-c3ccccn3)nc2)[CH-]1.[Au+3]`, for which the growth was -9.42% (active).

For the molecule `Clc1ccc2c(NCCNc3nc(N4CCCCC4)nc4ccccc34)ccnc2c1`, the growth was -61.2% (active). For `CC1(C)OC(=O)C(=Cc2ccc(C#N)cc2)C(=O)O1`, the growth was 93.3% (inactive) and 88.8% (inactive). Consider `C[C@]12C=CC(=O)C=C1CCC1C2[C@@H](O)C[C@@]2(C)C1CC[C@]2(O)C(=O)COC(=O)CCC(=O)O` (stereo not given in full), for which the growth is 104% (inactive). For `O=C(Cn1c2c(c3ccccc31)CCCC2)Nc1ccc(-c2nc3ccccc3s2)cc1`, the growth is 99.1% (inactive). Regarding `CCc1ccccc1-n1c(N)c(C#N)c(-c2ccc(N(C)C)cc2)c(C#N)c1=O`, the growth is 96.4% (inactive). As to `COc1nc(N(C)O)nc(N(C)O)n1`, the growth was 50.4% (inactive). For `CCOC(=O)C1=C(C)n2nc(CC#N)c(C#N)c2NC1c1ccc(Cl)cc1` (stereo not given), the growth was 105% (inactive). For `N=C(N)c1ccc(-c2ccc(-c3cc(Cl)cc(Cl)c3)o2)o1`, the growth is -64% (active).

On to `CC[C@@H](C(=O)[C@H](C)[C@H](O)[C@@H](C)[C@H]1O[C@H]([C@@H](CC)C(=O)O)CC[C@H]1C)C1O[C@]2(C=C[C@@H](O)[C@]3(CC[C@@](C)([C@H]4CC[C@](O)(CC)[C@H](C)O4)O3)O2)[C@H](C)C[C@@H]1C` (stereo not given in full), for which the growth was -36.8% (active).

For the molecule `O=C(c1cc(-c2ccc(Cl)cc2)nc2ccccc12)N1N=C(c2ccccc2)CC1c1cc(-c2ccccc2)nn1-c1ccccc1` (stereo not given), the growth was 91.6% (inactive). In the case of `O=S(=O)(NCCNc1cc(-c2c(-c3cccc(O)c3)nc3sccn23)ccn1)c1ccc(C(F)(F)F)cc1` it was 15.7% (inactive); in that of `Fc1cnccc1C1CC(c2ccc(N3CCNCC3)cc2)=NN1` (stereo not given), 77.3% (inactive); in that of `COc1ccc(C(O)c2cc3c(N)c(C(=O)Nc4ccc(Cl)cc4)sc3nc2C)cc1` (stereo not given), -50.1% (active). The result for `O=C1CCc2c(sc3[nH]c(=S)n(-c4ccc(OC(F)(F)F)cc4)c(=O)c23)C1` reads 39.7% (inactive); that for `CCCCCCCCCCCCCCCC(N)c1ccccc1` (stereo not given), -14.3% (active). With `COc1ccc(S(=O)(=O)NCCNc2nccc(-c3c(-c4cccc(F)c4)nc4sccn34)n2)cc1`, the growth was 58.8% (inactive). As to `O=C1/C(=C/c2cccs2)SC(=S)N1CCCN1CCOCC1`, the growth was 90.4% (inactive). Consider `COc1ccc(C(=O)C2C(c3ccc(OC)cc3)CN(C)C23C(=O)Nc2ccccc23)cc1` (stereo not given), for which the growth was 99.1% (inactive).

With `C#CCOc1ccc2ncnc(Nc3ccc(NC(=O)CCl)cc3)c2c1`, the growth was -57.5% (active). `CCCCCCC(C)CC1=C(O)c2ccccc2C(=O)C1=O` (stereo not given): the growth is 37.5% (inactive).

For the molecule `NS(=O)(=O)N(c1cc(C(F)(F)F)cc(C(F)(F)F)c1)C1CCN(Cc2ccc(C(F)(F)F)cc2)CC1`, the growth is 37.3% (inactive). Consider `COc1cc(-c2nc3sc4c(c3c(=O)[nH]2)CCCCCC4)cc(OC)c1OC`, for which the growth is -19.3% (active). With `O=C(CCC(=O)N/N=C/c1ccccc1O)N/N=C/c1ccccc1O`, the growth is 7.25% (active). Take `O=C(CCl)N1CCCc2ccccc21`: the growth was 93.3% (inactive). On to `CN(C)C(=S)SC(=S)N(C)C`, for which the growth was 103% (inactive) and 93.8% (inactive). In the case of `COc1ccc(-c2n[nH]nc2-c2cc(OC)c3c(c2OC)OCO3)cc1` it was -23.2% (active).
